# Paper PMC5540273 (PLoS ONE, 2017)
# What was measured:
# Conditions in all cases: concentration: 1 μM, replicates: in singlicate; n = 1
# [1] = tested on: JAK1(JH2domain-pseudokinase)
# [2] = tested on: JAK2(JH1domain-catalytic)
# [3] = tested on: JAK3(JH1domain-catalytic)
# [4] = tested on: T1, JNK1
# T1 construct: gene MAPK8
# [5] = tested on: T2, JNK2
# T2 construct: gene MAPK9
# [6] = tested on: T3, JNK3
# T3 construct: gene MAPK10
# [7] = tested on: KIT-autoinhibited
# [8] = tested on: KIT
# [9] = tested on: LATS1
# [10] = tested on: LATS2
# [11] = tested on: LCK
# [12] = tested on: LIMK1
# [13] = tested on: LIMK2
# [14] = tested on: T4, LKB1
# T4 construct: gene STK11
# [15] = tested on: T5, LOK
# T5 construct: gene STK10
# [16] = tested on: LRRK2
# [17] = tested on: LTK
# [18] = tested on: LYN
# [19] = tested on: T6, LZK
# T6 construct: gene MAP3K13
# [20] = tested on: MAK
# 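Further: KINOMEscan kinase panel screen.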
Structure (SMILES),%Inh [1] [%],%Inh [2] [%],%Inh [3] [%],%Inh [4] [%],%Inh [5] [%],%Inh [6] [%],%Inh [7] [%],%Inh [8] [%],%Inh [9] [%],%Inh [10] [%],%Inh [11] [%],%Inh [12] [%],%Inh [13] [%],%Inh [14] [%],%Inh [15] [%],%Inh [16] [%],%Inh [17] [%],%Inh [18] [%],%Inh [19] [%],%Inh [20] [%]
Cl.c1ccc(-c2ccc3c(Nc4ccc5[nH]ncc5c4)ccnc3c2)nc1 [GW440137],0,36,0,9,27,15,0,94.4,0,3,42,9,23,0,2,0,18,31,1,21
Cc1cccc(Nc2nc(N[C@H]3CCNC3)ncc2C(N)=O)c1.Cl [GSK2197149],88,58,3,67,29,34,0,94.9,0,0,40,0,0,8,0,56,0,26,0,11
O=C(Nc1cccc(-c2nn3ccccc3c2-c2ccnc(Nc3cccc(C(F)(F)F)c3)n2)c1)c1c(F)cccc1F [GSK292658],0,26,0,3,0,0,0,94.6,0,6,95.2,0,5,0,80,1,3,72,0,25
Cc1ccc(F)c(C(=O)Nc2cccc(-c3nn4ccccc4c3-c3ccnc(Nc4cccc(F)c4)n3)c2)c1F [GSK361061],0,8,0,29,38,25,2,99.4,1,23,97.1,33,15,0,98.5,6,9,73,0,0
CN(c1ccc(NC(=O)Nc2cc(C(F)(F)F)ccc2F)cc1)c1ccnc(Nc2ccc(S(N)(=O)=O)cc2)n1 [GW809893],16,94.7,51,8,51,0,16,99.5,0,0,99.6,89,84,0,100,72,95.7,96.4,0,95.7
Nc1n[nH]c2cnc(-c3ccccc3)cc12 [SB-642124],0,75,91,13,0,6,12,0,0,2,0,19,1,0,0,12,0,3,0,37
O=C(Nc1cccc(-c2nn3ncccc3c2-c2ccnc(Nc3ccccc3)n2)c1)c1c(F)cccc1F [GSK198271],0,2,0,31,56,21,20,100,0,0,99.3,75,0,3,99,0,0,99.4,0,19
CSc1cccc2c(-c3ccncn3)c(-c3ccc(F)cc3)nn12 [GW514786],9,9,0,24,71,75,0,0,0,16,20,11,0,0,0,34,0,0,20,0
O=C(NC1CCN(c2ccnc(Nc3ccc(F)cc3)n2)C1)c1cc2ccccc2s1 (centres unmarked) [GSK1379716],0,0,0,24,29,13,0,21,7,0,32,0,0,19,0,0,10,0,23,38
CN(C)S(=O)(=O)c1cc(-c2ccc3nccc(-c4cccc(S(N)(=O)=O)c4)c3c2)cnc1N [GSK1669921],12,24,0,17,0,0,0,21,0,14,7,86,5,0,0,27,39,0,0,19
Cn1cc(-c2ccc3c(c2)CCN3C(=O)Cc2cccc(F)c2)c2c(N)ncnc21 [GSK2603358],0,17,0,12,19,3,7,100,0,13,46,0,0,0,91.9,0,33,0,37,27
O=C(Nc1n[nH]c2cc(-c3ccoc3)ccc12)C1CC1 [SB-738481],29,18,0,8,0,6,8,77,0,3,0,14,22,0,0,0,13,11,0,3
O=C(O)C(F)(F)F.O=C(O)C(F)(F)F.O=c1[nH]ccc2nc(N[C@@H]3CCCNC3)nc(Nc3ccc(S(=O)(=O)N4CCOCC4)cc3)c12 [GSK2177277],82,98.7,99.3,99.4,93.4,98.6,70,99.8,92.6,96.9,78,0,0,92.1,78,88,79,73,59,0
COC(=O)Nc1nc2cc(Oc3ccc(NC(=O)Nc4cc(C(F)(F)F)ccc4F)cn3)ccc2[nH]1.Cl.Cl [GW681170],0,30,0,0,62,0,1,100,0,8,92.9,0,0,11,99.8,22,47,36,21,0
CC(C)(C)c1ccc2nccc(Nc3cccc(O)c3)c2c1 [GW856795],0,36,35,32,23,15,9,26,10,0,85,0,1,29,0,36,18,22,0,40
CN1CCN(Cc2cccc(-c3ccc4c(Nc5ccc(Oc6ccccc6)cc5)ccnc4c3)c2)CC1 [GW578342],0,0,0,0,0,0,11,93.7,10,0,95.2,0,0,12,21,0,38,58,0,27
Oc1cc(Nc2ccnc3cc(I)ccc23)ccc1F [GW552771],0,7,0,32,43,28,0,70,0,0,78,8,0,0,0,55,4,20,9,22
O=C(Nc1cccc(Oc2ccc3nc(NC(=O)C4CC4)cn3n2)c1)c1ccccc1C(F)(F)F,7,43,29,0,0,0,91.5,100,0,0,72,6,7,0,95.1,0,39,57,0,0
Cl.Cl.NCC(NC(=O)c1cc(-c2ccccc2)c(-c2ccnc3[nH]ccc23)s1)c1ccccc1 (centres unmarked) [GSK1321561],0,41,50,48,57,45,0,12,3,11,87,0,0,0,0,0,21,66,0,23
